We go through 4 compounds from the supplement of paper PMC9262897, “Low-cost anti-mycobacterial drug discovery using engineered E. coli” (Nature Communications, 2022).

Structures can show the parent of a compound that is named as a salt. ± gives the standard deviation of the averaged measurements.

Assay in all cases: growth (OD600 after 10 h); higher = more growth (less inhibition)
The subject of assay [1] is E. coli TESEC Alr+ wild-type control. Particulars: compound 0.1 mM; raw OD600 reference: median of DMSO wells 0.241, cell-free background 0.041. The procedure: (§1)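 TESEC Mtb Alr E. coli, or the Alr+ wild-type control, in 384-well plates with Prestwick library compounds at 0.1 mM and 1% DMSO, across arabinose induction levels of 1E3 to 1E7 nM. Growth is read as OD600 after 10 h at 37 °C in triplicate biological replicates.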

The subject of assay [2] is E. coli TESEC Mtb Alr. To be noted: compound 0.1 mM. The procedure: as §1
The subject of a further assay is E. coli TESEC Mtb Asd. Particulars: compound 0.1 mM. The procedure:
(§2)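 TESEC E. coli strains in which the native enzyme is deleted and replaced by arabinose-inducible Mtb Asd, DapB, CysH or TrpD, each grown in its selective medium. Strains were screened against the Prestwick library at 0.1 mM and 1% DMSO in 384-well format at low and high arabinose induction. Growth is read as OD600 after 10 h in triplicate.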

A further assay relates to E. coli TESEC Mtb DapB. To be noted: compound 0.1 mM. The procedure:
as §2

The test system of assay [3] is E. coli TESEC Alr+ wild-type control. To be noted: compound 0.1 mM; raw OD600 reference: median of DMSO wells 0.49, cell-free background 0.052. The procedure: (§3)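 TESEC Mtb Alr E. coli (ΔaraC ΔtolC ΔentC Δalr ΔdadX, arabinose-inducible Mtb Alr) or the Alr+ wild-type control strain, grown in defined M9-fructose medium without D-alanine in 96-well plates with Prestwick library compounds at 0.1 mM and 1% DMSO. Low Alr induction is 0.1 µM arabinose and high induction is 10 mM arabinose.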

Assay [4] deals with E. coli TESEC Mtb Alr. Particulars: compound 0.1 mM. The procedure: as §3
The source holds these as a separate data set.

The mark [5] stands for this setting: arabinose 1000 nM, raw OD600 reference: median of DMSO wells 0.294, cell-free background 0.041.
[6] abbreviates: arabinose 10000 nM, raw OD600 reference: median of DMSO wells 0.264, cell-free background 0.041.
The mark [7] stands for this setting: arabinose 100000 nM, raw OD600 reference: median of DMSO wells 0.201, cell-free background 0.041.
[8] abbreviates: arabinose 1000000 nM, raw OD600 reference: median of DMSO wells 0.193, cell-free background 0.041.
[9] abbreviates: arabinose 10000000 nM, raw OD600 reference: median of DMSO wells 0.146, cell-free background 0.041.
Setting [10] is: arabinose induction (level): High, raw OD600 reference: median of DMSO wells 0.331, cell-free background 0.041.
The mark [11] stands for this setting: arabinose induction (level): Low, raw OD600 reference: median of DMSO wells 0.417, cell-free background 0.041.
Setting [12] is: arabinose induction (level): High, raw OD600 reference: median of DMSO wells […], cell-free background 0.041.
Setting [13] is: arabinose induction (level): Low, raw OD600 reference: median of DMSO wells 0.227, cell-free background 0.041.
The mark [14] stands for this setting: arabinose 100 nM, raw OD600 reference: median of DMSO wells 0.413, cell-free background 0.052.
Setting [15] is: arabinose 10000000 nM, raw OD600 reference: median of DMSO wells […], cell-free background 0.052.

Take `CN1CCC(=C2c3ccccc3CCc3sccc32)CC1` [Pizotifen malate]: the growth in assay [1] came to 0.127 ± 0.006; in the assay on E. coli TESEC Mtb Alr [2] (setting [5]), 0.133 ± 0.0045; in the assay on E. coli TESEC Mtb Alr [2] (setting [6]), 0.0893 ± 0.0025; in the assay on E. coli TESEC Mtb Alr [2] (setting [7]) it was 0.0952 ± 0.0015; in the assay on E. coli TESEC Mtb Alr [2] (setting [8]), 0.0482 ± 0.0045; with E. coli TESEC Mtb Alr [2] (setting [9]) it was 0.0637 ± 0.00071. The growth with E. coli TESEC Mtb Asd (setting [10]) came out at 0.148 ± 0.013; in the assay on E. coli TESEC Mtb Asd (setting [11]), 0.181 ± 0.012; in the assay with E. coli TESEC Mtb DapB (setting [12]) it was 0.178 ± 0.0086; in the assay with E. coli TESEC Mtb DapB (setting [13]) it was 0.193 ± 0.0037; in assay [3], 0.146 ± 0.012; with E. coli TESEC Mtb Alr [4] (setting [14]), 0.402 ± 0.027. The compound also had a growth with E. coli TESEC Mtb Alr [4] (setting [15]) of 0.132 ± 0.054.

For the compound `CCN(CC)C(=O)N1CCN(C)CC1` [Diethylcarbamazine citrate], the growth is 0.255 ± 0.0031 in assay [1]; 0.274 ± 0.031 in the assay with E. coli TESEC Mtb Alr [2] (setting [5]); 0.275 ± 0.015 with E. coli TESEC Mtb Alr [2] (setting [6]); 0.196 ± 0.017 in the assay on E. coli TESEC Mtb Alr [2] (setting [7]); 0.191 ± 0.0045 in the assay on E. coli TESEC Mtb Alr [2] (setting [8]); 0.148 ± 0.0047 in the assay on E. coli TESEC Mtb Alr [2] (setting [9]). Besides, the growth in the assay with E. coli TESEC Mtb Asd (setting [10]) is 0.333 ± 0.092; in the assay with E. coli TESEC Mtb Asd (setting [11]) it was 0.487 ± 0.02; in the assay on E. coli TESEC Mtb DapB (setting [12]), 0.188 ± 0.0069; with E. coli TESEC Mtb DapB (setting [13]), 0.226 ± 0.025; in assay [3], 0.549 ± 0.066; in the assay on E. coli TESEC Mtb Alr [4] (setting [14]), 0.411 ± 0.0087. In the assay on E. coli TESEC Mtb Alr [4] (setting [15]), this compound gave a growth of 0.33 ± 0.014.

Regarding `COC(=O)[C@@H]1[C@H]2C[C@H]3c4[nH]c5ccccc5c4CCN3C[C@@H]2CC[C@@H]1O` [Yohimbine hydrochloride], the growth in assay [1] turned out to be 0.217 ± 0.0081; in the assay with E. coli TESEC Mtb Alr [2] (setting [5]) it was 0.28 ± 0.007; in the assay on E. coli TESEC Mtb Alr [2] (setting [6]), 0.265 ± 0.0075; in the assay on E. coli TESEC Mtb Alr [2] (setting [7]), 0.176 ± 0.011; in the assay on E. coli TESEC Mtb Alr [2] (setting [8]) it was 0.142 ± 0.0078; in the assay with E. coli TESEC Mtb Alr [2] (setting [9]) it was 0.142 ± 0.0022. Moreover, the growth was 0.163 ± 0.031 in the assay with E. coli TESEC Mtb Asd (setting [10]); 0.318 ± 0.074 in the assay on E. coli TESEC Mtb Asd (setting [11]); 0.166 ± 0.01 in the assay with E. coli TESEC Mtb DapB (setting [12]); 0.19 ± 0.012 in the assay with E. coli TESEC Mtb DapB (setting [13]); 0.525 ± 0.13 in assay [3]; 0.409 ± 0.011 in the assay on E. coli TESEC Mtb Alr [4] (setting [14]). Further, in the assay on E. coli TESEC Mtb Alr [4] (setting [15]), the growth was determined as 0.343 ± 0.031.

As to `CNCC(O)c1ccc(OC(=O)C(C)(C)C)c(OC(=O)C(C)(C)C)c1` (configuration not stated) [Dipivefrin hydrochloride], the growth was found to be 0.171 ± 0.01 in assay [1]; 0.239 ± 0.018 with E. coli TESEC Mtb Alr [2] (setting [5]); 0.255 ± 0.011 in the assay with E. coli TESEC Mtb Alr [2] (setting [6]); 0.164 ± 0.016 in the assay on E. coli TESEC Mtb Alr [2] (setting [7]); 0.0939 ± 0.0013 in the assay on E. coli TESEC Mtb Alr [2] (setting [8]); 0.142 ± 0.004 with E. coli TESEC Mtb Alr [2] (setting [9]). The growth in the assay on E. coli TESEC Mtb Asd (setting [10]) is 0.174 ± 0.029; with E. coli TESEC Mtb Asd (setting [11]) it was 0.269 ± 0.048; in the assay on E. coli TESEC Mtb DapB (setting [12]) it was 0.188 ± 0.023; in the assay with E. coli TESEC Mtb DapB (setting [13]), 0.167 ± 0.0099; in assay [3], 0.394 ± 0.018; in the assay with E. coli TESEC Mtb Alr [4] (setting [14]), 0.391 ± 0.022. Besides, the growth with E. coli TESEC Mtb Alr [4] (setting [15]) was 0.19 ± 0.014.
